Screening data from PubChem BioAssay.
The list is not random: actives were taken first. Their share in the collection is about 21%.
D3 antag – qHTS of D3 Dopamine Receptor Antagonist: qHTS | max response, negative = inhibition, % | D3R cells, DiscoveRx beta-arrestin luminescence, antagonist mode; hits give low values | 360,000 tested, 2.5% active | AID 652054, 2013; in the data active = max response below about -50%; inconclusive = no clear call, values can overlap the other calls
Target sequence (P35462 whole entry, looked up): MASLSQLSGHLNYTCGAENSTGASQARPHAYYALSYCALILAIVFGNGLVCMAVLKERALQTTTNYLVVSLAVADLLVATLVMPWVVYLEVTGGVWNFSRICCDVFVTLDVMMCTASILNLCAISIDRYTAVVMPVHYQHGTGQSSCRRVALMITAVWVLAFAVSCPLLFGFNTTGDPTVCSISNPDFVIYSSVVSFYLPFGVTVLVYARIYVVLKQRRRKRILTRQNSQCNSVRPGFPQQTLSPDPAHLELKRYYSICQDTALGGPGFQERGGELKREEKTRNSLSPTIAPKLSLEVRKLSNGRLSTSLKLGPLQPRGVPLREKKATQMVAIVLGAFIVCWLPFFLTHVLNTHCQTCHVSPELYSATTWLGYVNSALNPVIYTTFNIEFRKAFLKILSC
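Cells expressing the human receptor were seeded at 1500 cells/well, incubated overnight at 37 degrees C in 5% CO2, then exposed to library compounds with dopamine controls for 90 minutes at 37 degrees C before luminescent detection.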
DRD3 agonist – qHTS of D3 Dopamine Receptor Agonist: qHTS. D(3) dopamine receptor (Homo sapiens), P35462. D3R DiscoveRx beta-arrestin cells, luminescence, 90 min. max activation, %. 410,000 tested, 0.58% active. AID 652048, 2013; in the data active = max activation above about 30%
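Agonist-mode cell screen: cells plated at 1500/well and incubated overnight at 37 °C, then exposed to library compounds for 90 min at 37 °C. Detection reagent was added for 30–60 min at room temperature, and luminescence was read.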
DT40 TDP1 no CPT – qHTS for Inhibitors of human tyrosyl-DNA phosphodiesterase 1 (TDP1): qHTS in cells in absence of CPT; DT40 Tdp1-/- hTDP1 cells, no CPT, ATP luminescence, 48 h; Potency, µM (top dose mostly 46.2 µM), actives largely listed as inhibitors; 420,000 tested, 15% active; AID 686978, 2013; also: nearly all actives have a fitted effect of over 55% in size
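Chicken DT40 Tdp1-/- cells complemented with human TDP1, screened without camptothecin (DMSO vehicle only), 400 cells/well. Compounds pin-transferred, cells incubated at 37 °C for at least 48 hr. Growth read as ATP-dependent luminescence (CellTiter-Glo, 30 min at RT).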
ClpP mod – qHTS Assay for Activators of ClpP; ATP-dependent Clp protease proteolytic subunit (Bacillus subtilis (strain 168)), P80244; purified B. subtilis ClpP, FRET peptide cleavage, 20 min; Potency, µM (doses to about 57.5 µM); 340,000 tested, 1.9% active; active = well fitted falling curve with a large enough effect; inconclusive = small, poorly fitted or top-dose-only effect; inactive = no such curve, though single readings can be large or run the other way; also: the source files actives as falling curves though it sought activators and does not explain the sign; nearly all actives have a fitted effect of over 65% in size
Target sequence (P80244 whole entry, looked up): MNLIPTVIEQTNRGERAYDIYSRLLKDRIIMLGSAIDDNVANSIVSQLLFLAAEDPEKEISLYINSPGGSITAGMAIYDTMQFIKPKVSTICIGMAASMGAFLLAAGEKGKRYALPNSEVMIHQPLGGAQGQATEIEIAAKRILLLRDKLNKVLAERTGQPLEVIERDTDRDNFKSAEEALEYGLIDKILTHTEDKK
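ClpP 10 microg/mL final, pH 8 Tris/KCl buffer with BSA, glycerol, Tween-20; compound pinned in; FRET-FV substrate; RT 20 min; Ex320/Em430; ΔFRET vs ADEP 5.8 microM, DMSO, no enzyme.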
IL-1B inflam inh – qHTS for Inhibitors of Inflammasome Signaling: IL-1-beta AlphaLISA Primary Screen; THP-1 LPS/ATP IL-1B secretion, AlphaLISA, 16 h; hits give low values; activity change, % at 57.5 µM; 360,000 tested, 4.7% active; in the data active = activity change below about -50%; inconclusive = mostly about -30% to -49%
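Secreted IL-1B measured by AlphaLISA bead assay after 16 h compound exposure of THP-1 cells; compounds (final up to 57.5 uM) added 1 h before LPS (250 ng/mL) and ATP (1.25 mM) stimulation; lower signal means less secretion.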
TDP1 cell CPT – qHTS for Inhibitors of human tyrosyl-DNA phosphodiesterase 1 (TDP1): qHTS in cells in presence of CPT; chicken DT40 Tdp1-/-;hTDP1 cells + 20 nM CPT, ATP luminescence, 48 h; Potency, µM (series often up to 46.2 µM), hits mostly inhibitors; AID 686979, 2013; 420,000 tested, 12% active; also: nearly all actives have a fitted effect of over 55% in size
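Chicken DT40 Tdp1-/- cells complemented with human TDP1, 400 cells/well, exposed to compounds plus 20 nM camptothecin for at least 48 h at 37 C; viability read as ATP content by CellTiter-Glo luminescence.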
Each line names hits and unclear results; the compound was inactive in the other large screens. Unless noted, calls follow the shape of the dose curve; as a rule, active = well fitted inhibition curve with a large enough effect; inconclusive = small, poorly fitted or top-dose-only effect; inactive = flat fitted curve, though single readings scatter.

O=[N+]([O-])c1ccc2nc(N3CCNCC3)ccc2c1	DT40 TDP1 no CPT 21µM, IL-1B inflam inh -53, TDP1 cell CPT inconclusive
Clc1ccc(CSc2nnc(-c3ccccn3)n2Cc2ccco2)cc1Cl	DT40 TDP1 no CPT inconclusive, TDP1 cell CPT inconclusive
C[C@]12C[C@H]3S[C@H]3C[C@@H]1CC[C@@H]1[C@@H]2CC[C@]2(C)[C@@H](O)CC[C@@H]12	none (no result: D3 antag, ClpP mod, IL-1B inflam inh)
c1ccc(C2(N3CCCCC3)CCCCC2)cc1	none
CCCCn1nnnc1C(C1CC1)N1CCC2(CC1)C(=O)NCN2c1ccccc1 (stereo unspecified)	DT40 TDP1 no CPT inconclusive, TDP1 cell CPT inconclusive
CC(C)CCCC(C)C1CCC2C3C(=O)C=C4CC(O)CC[C@@]4(C)C3CC[C@@]12C (stereo partly specified)	none (no result: D3 antag, DRD3 agonist, ClpP mod, IL-1B inflam inh)
COc1ccc(CCCc2nnc(SCC(=O)Nc3ccc(C)c(C)c3)o2)cc1	DT40 TDP1 no CPT inconclusive, TDP1 cell CPT inconclusive
COc1ccc(CN2CCN(Cc3ccccc3)CC2)c(OC)c1	D3 antag -113, TDP1 cell CPT inconclusive
COc1cccc(C(=O)C2CCCN(Cc3ccc4nsnc4c3)C2)c1 (stereo unspecified)	DT40 TDP1 no CPT inconclusive, TDP1 cell CPT inconclusive (no result: ClpP mod)
C[C@@H]1CN([C@H](C)CO)C(=O)CCCn2nncc2CO[C@@H]1CN(C)C(=O)Oc1ccc2ccccc2c1	DT40 TDP1 no CPT 8.2µM
COc1c(C)cc(C(=O)C2CCCN(C3CCOCC3)C2)cc1C (stereo unspecified)	none
Cc1ccccc1N1CCN(C2CCCN(C(=O)Cc3c(C)noc3C)C2)CC1 (stereo unspecified)	none
CC(C)CCn1c(=O)c(C(=O)Nc2ccccc2S(N)(=O)=O)c(O)c2ccccc21	DT40 TDP1 no CPT 5.2µM, TDP1 cell CPT 4.6µM
O=[N+]([O-])c1cc(S(=O)(=O)/N=C(/c2ccccc2)N2CCOCC2)ccc1Cl	DT40 TDP1 no CPT inconclusive, IL-1B inflam inh inconclusive, TDP1 cell CPT inconclusive
CC(C)Oc1ccc(CC2(CCc3ccncc3)C(=O)NC(=O)NC2=O)cc1	DRD3 agonist 33, DT40 TDP1 no CPT inconclusive
CCN(CC)C(=O)c1ccc(NC(=O)c2cn(-c3ccccc3)nc2-c2ccc(OC)cc2)cc1	DT40 TDP1 no CPT inconclusive, TDP1 cell CPT inconclusive
C[C@@H]1CN([C@@H](C)CO)C(=O)CCCn2nncc2CO[C@@H]1CN(C)C(=O)Oc1cccc2ccccc12	DT40 TDP1 no CPT 0.58µM, TDP1 cell CPT 0.52µM
O=C(c1cc(F)ccc1F)C1CCCN(CCCc2ccccc2)C1 (stereo unspecified)	D3 antag -74, DT40 TDP1 no CPT inconclusive, TDP1 cell CPT inconclusive (no result: ClpP mod)
C[C@@H]1CN([C@@H](C)CO)C(=O)CCCn2nncc2CO[C@@H]1CN(C)C(=O)Oc1ccc2ccccc2c1	DT40 TDP1 no CPT inconclusive
C=C(C=O)CC1CC(O)[C@]2(C)OC3CC4OC5C[C@]6(C)O[C@]7(C)CCC8OC9C[C@]%10(C)OC%11C(C)=CC(=O)OC%11CC%10OC9C[C@@H](C)C8OC7CC6O[C@]5(C)CC5OC5C4OC3CC2O1 (stereo partly specified)	DT40 TDP1 no CPT 0.37µM, IL-1B inflam inh -104, TDP1 cell CPT 0.41µM
COC(=O)C1=C(c2c(C)noc2C)C[C@@H]2CC[C@H]1N2C(=O)N1CCCCC1	none
COC(=O)C1=C(c2ccc(OC)c(OC)c2)C[C@@H]2CC[C@H]1N2C(=O)NCC1CC1	none
COc1cccc(-n2c(/C=C/c3ccccn3)nc3ccccc3c2=O)c1	DT40 TDP1 no CPT inconclusive, IL-1B inflam inh -84, TDP1 cell CPT inconclusive (no result: ClpP mod)
CN1C(=O)c2ccccc2Sc2ccc(NC(=O)NCc3ccc(Cl)cc3)cc21	DT40 TDP1 no CPT 16µM, TDP1 cell CPT 23µM (no result: D3 antag, IL-1B inflam inh)
COc1ccccc1-n1c(/C=C/c2ccccn2)nc2ccccc2c1=O	DT40 TDP1 no CPT inconclusive, TDP1 cell CPT inconclusive (no result: IL-1B inflam inh)
O=[N+]([O-])c1cc(F)c(N2CCCCCC2)cc1N1CCNCC1	DT40 TDP1 no CPT inconclusive, TDP1 cell CPT 16µM
Cc1cc(C=C2C(=O)N(C)C(=S)N(C)C2=O)c(C)n1-c1ccncc1	DT40 TDP1 no CPT inconclusive, TDP1 cell CPT inconclusive
CC1OC(C)OC(C)O1 (stereo unspecified)	none (no result: D3 antag, ClpP mod, IL-1B inflam inh)
N#Cc1nn(-c2c(Cl)cc(C(F)(F)F)cc2Cl)c(N)c1S(=O)C(F)(F)F (stereo unspecified)	DT40 TDP1 no CPT 8.6µM, TDP1 cell CPT 9.6µM (no result: D3 antag, ClpP mod, IL-1B inflam inh)
COC(=O)C1=C(c2ccc(F)cc2OCc2ccccc2)C[C@@H]2CC[C@H]1N2C(=O)NCc1ccc(N(C)C)cc1	DT40 TDP1 no CPT inconclusive, IL-1B inflam inh inconclusive, TDP1 cell CPT inconclusive
C=C(COC(C)=O)CC1CC(O)[C@]2(C)OC3CC4OC5C[C@]6(C)O[C@]7(C)CCC8OC9C[C@]%10(C)OC%11C(C)=CC(=O)OC%11CC%10OC9C[C@@H](C)C8OC7CC6O[C@]5(C)C/C=C\C4OC3CC2O1 (stereo partly specified)	DT40 TDP1 no CPT inconclusive, TDP1 cell CPT 23µM
O=C1NCCOC(=O)[C@H](Cc2ccc(F)cc2)CC/C=C/C[C@@H]1CC(=O)N(CCO)Cc1ccccc1	DT40 TDP1 no CPT inconclusive, TDP1 cell CPT 16µM
CCOC(=O)c1[nH]ncc1CN1CCCC(C(=O)c2cccc(Cl)c2)C1 (stereo unspecified)	none
O=P(N1CCCCCC1)(N1CCCCCC1)N1CC1	TDP1 cell CPT inconclusive
CCCCn1c(=O)c(C(=O)Nc2ccccc2C)c(O)c2ccccc21	DT40 TDP1 no CPT 9.2µM, TDP1 cell CPT 8.2µM
CCOCCCNC(=O)CN1C2CCC1CC(O)(c1ccc(OC)cc1)C2 (stereo unspecified)	D3 antag -72
COc1cccc(N2CCN(Cc3ccc(Cl)cc3)CC2)c1	D3 antag -94
O=C(O)c1ccccc1-c1c2cc(Br)c(=O)cc-2oc2[c]([Hg])c(O)c(Br)cc12	DT40 TDP1 no CPT 0.58µM, TDP1 cell CPT 1.5µM (no result: D3 antag, DRD3 agonist, ClpP mod, IL-1B inflam inh)
CC1CCC(NC(=O)CNC(=S)N2CC3CC(C2)c2cccc(=O)n2C3)CC1 (stereo unspecified)	none
COC(=O)C1=C(c2ccc(F)cc2OCc2ccccc2)C[C@@H]2CC[C@H]1N2C(=O)NCc1ccc(OC)cc1	DT40 TDP1 no CPT inconclusive, IL-1B inflam inh inconclusive, TDP1 cell CPT inconclusive
CCCCn1c(O)c(C(C)=NCc2cccnc2)c(=O)[nH]c1=O	none
CC(C)CCn1c(=O)c(C(=O)NCc2ccc3c(c2)OCO3)c(O)c2ccccc21	DT40 TDP1 no CPT inconclusive, TDP1 cell CPT inconclusive
CCCCn1nnnc1C(c1ccc(OC)cc1)N1CCC2(CC1)C(=O)NCN2c1ccccc1 (stereo unspecified)	DT40 TDP1 no CPT inconclusive, TDP1 cell CPT 18µM
C=CC[C@]1(O)CC[C@H]2[C@@H]3CCC4=CC(=O)CCC4=C3C=C[C@@]21C	DT40 TDP1 no CPT 7.5µM, TDP1 cell CPT 13µM (no result: D3 antag, ClpP mod, IL-1B inflam inh)
COC(=O)C1=C(c2ccccc2OCc2ccccc2)C[C@@H]2CC[C@H]1N2C(=O)NCCOc1ccc(OC)cc1	D3 antag inconclusive, DT40 TDP1 no CPT inconclusive, TDP1 cell CPT inconclusive
COc1ccc(C(c2nnnn2Cc2ccccc2)N2CCC3(CC2)C(=O)NCN3c2ccccc2)cc1 (stereo unspecified)	DT40 TDP1 no CPT inconclusive, IL-1B inflam inh -58, TDP1 cell CPT inconclusive
CN1C(=O)NC(=O)C2(CCCC2)C1=O	none (no result: ClpP mod)
